# Measured values published in PubChem BioAssay (EPA / NIEHS).
# Results filed as inconclusive are left out. Activity calls are given as the source filed them. The calls were made as follows, unless noted: active = hit-call score of the fitted dose curve at least 0.9, where 1 is the maximum; inactive = score below 0.9.
# How the values were obtained:
# [1] = target: Paired box protein Pax-6 (Homo sapiens) (UniProt P26367); test: ATG_Pax6_CIS: Attagene CIS-FACTORIAL HepG2 Assay for human Paired Box 6 (PAX6) (AID 2282956); conditions: HepG2 CIS-FACTORIAL PAX6 reporter transcription, RNA readout; actives raise or lower the signal
# Outline: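 Multiplexed cis-reporter HepG2 system; 24 h treatment; reporter mRNA read by RT-PCR/CE fluorescence; bidirectional fit vs DMSO.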
# [2] = ATG_PXRE_CIS: Attagene CIS-FACTORIAL HepG2 Assay for human Pregnane X Receptor Element (PXRE) (AID 2282957); conditions: HepG2 Attagene CIS-FACTORIAL PXRE reporter, mRNA; actives raise or lower the signal
# Outline: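 Cis-element reporter mRNA in human hepatoma HepG2 cells is measured 24 h post-dosing by RT-PCR, primer-extension labeling and capillary electrophoresis; gain or loss of signal is fitted relative to DMSO.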
# [3] = ATG_PPRE_CIS: Attagene CIS-FACTORIAL HepG2 Assay for human Peroxisome Proliferator-activated Response Element (PPRE) (AID 2282958); conditions: HepG2 PPRE cis-element reporter, Attagene transcription factor profiling; actives raise or lower the signal
# Outline: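 DMSO served as negative control and baseline for bidirectional curve fitting. Signal came from PPRE-regulated reporter mRNA in HepG2 cells, measured 24 h post-dosing by RT-PCR, 6-FAM primer extension and capillary electrophoresis.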
# [4] = ATG_RORE_CIS: Attagene CIS-FACTORIAL HepG2 Assay for human RAR-related Orphan Receptor Element (RORE) (AID 2282959); conditions: HepG2 Attagene cis-factorial RORE reporter, mRNA; actives raise or lower the signal
# Outline: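 Transfect HepG2 with MRTUs; treat 24 h; extract RNA; RT with oligo(dT); PCR with reporter-specific primers; 6-FAM primer extension; HpaI digest 2 h at 37 C; capillary electrophoresis. Fit vs DMSO, bidirectional.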
# [5] = ATG_Sox_CIS: Attagene CIS-FACTORIAL HepG2 Assay for human SRY-box transcription factor (SOX) (AID 2282960); conditions: HepG2 Attagene cis-factorial SOX reporter, mRNA; actives raise or lower the signal
# Outline: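 Fluorescence-labelled cDNA fragments from reporter transcripts, sized by CE, give the signal. Cells: HepG2, transiently transfected with cis-regulated reporter units. Exposure 24 h; DMSO negative control; bidirectional curve fitting.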
# [6] = target: Transcription factor Sp1 (Homo sapiens) (UniProt P08047); test: ATG_Sp1_CIS: Attagene CIS-FACTORIAL HepG2 Assay for human Specificity Protein 1 (Sp1) (AID 2282961); conditions: HepG2 Sp1 cis-reporter transcription, actives raise or lower the signal
# Outline: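 Chemicals are dosed onto HepG2 cells transfected with multiple cis-promoter reporter constructs, and after 24 h reporter RNA is reverse-transcribed, PCR-amplified and resolved by capillary electrophoresis for fluorescence quantitation; activity is scored up or down against DMSO.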
# [7] = ATG_SREBP_CIS: Attagene CIS-FACTORIAL HepG2 Assay for human Sterol Regulatory Element Binding (SREBP) (AID 2282962); conditions: HepG2 Attagene cis-factorial SREBP reporter, mRNA; actives raise or lower the signal
# Outline: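 mRNA induction of transfected cis-promoter reporters in HepG2 cells, 24 h post-dose. Detection: RT-PCR with 6-FAM-labelled products, HpaI digest, capillary electrophoresis. DMSO served as negative control and baseline.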
# [8] = target: Signal transducer and activator of transcription 3 (Homo sapiens) (UniProt P40763); test: ATG_STAT3_CIS: Attagene CIS-FACTORIAL HepG2 Assay for human Signal Transducer and Activator of Transcription 3 (STAT3) (AID 2282963); conditions: HepG2, Attagene cis-factorial STAT3 reporter transcription; actives raise or lower the signal
# Outline: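 Transcript-level reporter assay. HepG2 transient MRTU transfection, 24 h exposure, fluorescence detection after RT-PCR and CE; DMSO baseline.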
# [9] = ATG_TA_CIS: Attagene CIS-FACTORIAL HepG2 Assay for human TA Basal Promoter (AID 2282964); conditions: HepG2 Attagene CIS-factorial TA basal promoter reporter; actives raise or lower the signal
# Outline: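 Steps: transfect HepG2 with MRTUs; dose 24 h; isolate RNA, DNase-treat, reverse-transcribe; PCR and FAM-label reporter cDNA; digest with HpaI 2h at 37 C; run capillary electrophoresis. Activity fitted both directions against DMSO.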
# [10] = ATG_TCF_b_cat_CIS: Attagene CIS-FACTORIAL HepG2 Assay for human T-Cell-Factor with beta-catenin (TCF/b-cat) (AID 2282965); conditions: HepG2 TCF/beta-catenin cis-reporter transcription, actives raise or lower the signal
# Outline: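 In this cis-format system, transfected HepG2 cells report endogenous transcription factor activity. Readout after 24 h exposure is reporter transcript abundance from RT-PCR and capillary electrophoresis, analysed for gain or loss of signal versus DMSO.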
# [11] = ATG_TAL_CIS: Attagene CIS-FACTORIAL HepG2 Assay for human TAL Basal Promoter (AID 2282966); conditions: HepG2 Attagene cis-factorial TAL promoter reporter; actives raise or lower the signal;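 also: background control endpoint measuring basal TAL promoter reporter mRNA not a specific factor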
# Outline: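 In this cell-based multiplex, HepG2 liver cells bearing cis-promoter reporter constructs are dosed for 24 hours. Total RNA is reverse-transcribed and amplified, labelled fragments are sized by capillary electrophoresis, and signal changes are fitted bidirectionally versus DMSO.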
# [12] = ATG_TGFb_CIS: Attagene CIS-FACTORIAL HepG2 Assay for human Transforming Growth Factor (TGF) (AID 2282967); conditions: HepG2 Attagene CIS TGFb reporter, mRNA transcription; actives raise or lower the signal
# Outline: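 Cells were dosed for 24 hours, after which total RNA was reverse-transcribed and reporter sequences amplified, labeled and sized by capillary electrophoresis. Activity was fitted in both directions against DMSO.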
# [13] = ATG_VDRE_CIS: Attagene CIS-FACTORIAL HepG2 Assay for human Vitamin D Receptor Element (VDRE) (AID 2282968); conditions: HepG2 VDRE cis-reporter transcription, actives raise or lower the signal
# Outline: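 RT-PCR/CE readout of reporter mRNA; HepG2, transient transfection, 24 h dosing; DMSO baseline; bidirectional analysis.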
# [14] = target: Nuclear receptor subfamily 1 group I member 3 (Homo sapiens) (UniProt Q14994); test: ATG_CAR_TRANS: Attagene TRANS-FACTORIAL HepG2 Assay for human Constitutive Androstane Receptor (CAR) (AID 2282969; active = hit-call score of the fitted dose curve at least 0.9, where 1 is the maximum;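 also: activators raise reporter mRNA above DMSO so AC50 marks induction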); conditions: HepG2 Attagene TRANS-FACTORIAL CAR reporter
# Outline: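 HepG2 cells transiently transfected with multiplexed GAL4-UAS reporter units expressing chimeric NR-Gal4 proteins; compound exposure 24 h. Reporter mRNA measured by RT-PCR, 6-FAM labelling, HpaI digestion and capillary electrophoresis; gain-of-signal fitted against DMSO baseline.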
# [15] = target: X-box-binding protein 1 (Homo sapiens) (UniProt P17861); test: ATG_Xbp1_CIS: Attagene CIS-FACTORIAL HepG2 Assay for human X-box Binding Protein 1 (XBP1) (AID 2282972); conditions: HepG2 XBP1 cis-element reporter, Attagene multiplex; actives raise or lower the signal
# Outline: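 Fluorescence-labelled cDNA fragments from reporter transcripts, separated by capillary electrophoresis, give the signal. Source: HepG2 cells transfected with promoter-driven reporter units, harvested 24 h post-dose. DMSO served as reference for bidirectional curve fitting.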
# [16] = ATG_M_19_TRANS: Attagene TRANS-FACTORIAL HepG2 Assay for M19 Transcription Factor (Internal Marker) (AID 2282974; active = hit-call score of the fitted dose curve at least 0.9, where 1 is the maximum); conditions: HepG2 Attagene TRANS-FACTORIAL M19 internal marker reporter
# Outline: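 Multiplexed TRANS format: HepG2 liver cells bearing transient GAL4-UAS reporter units, chemical treatment 24 h, reporter transcripts quantified by RT-PCR plus capillary electrophoresis. DMSO defines baseline.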
# [17] = ATG_GAL4_TRANS: Attagene TRANS-FACTORIAL HepG2 Assay for GAL4 (Internal Marker) (AID 2282976; active = hit-call score of the fitted dose curve at least 0.9, where 1 is the maximum); conditions: HepG2 Attagene TRANS GAL4 internal marker reporter
# Outline: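 RT-PCR/capillary electrophoresis readout of reporter mRNA. HepG2, transient MRTU transfection (GAL4-UAS reporters), 24 h compound exposure. Background-control endpoint, positive direction vs DMSO baseline.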
# [18] = target: Steroid hormone receptor ERR1 (Homo sapiens) (UniProt P11474); test: ATG_ERRa_TRANS: Attagene TRANS-FACTORIAL HepG2 Assay for human Estrogen-Related Receptor alpha (ERRa) (AID 2282971; active = hit-call score of the fitted dose curve at least 0.9, where 1 is the maximum); conditions: HepG2 Attagene TRANS reporter, ERRa transactivation
# Outline: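 Transfected HepG2, 24 h dosing, ERRa-Gal4 chimera driving GAL4-UAS reporter. Readout: reporter mRNA via RT-PCR plus capillary electrophoresis (fluorescence). Positive direction vs DMSO control.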
# [19] = target: Estrogen-related receptor gamma (Homo sapiens) (UniProt P62508); test: ATG_ERRg_TRANS: Attagene TRANS-FACTORIAL HepG2 Assay for human Estrogen-Related Receptor gamma (ERRg) (AID 2282977; active = hit-call score of the fitted dose curve at least 0.9, where 1 is the maximum;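 also: hits increase reporter signal over DMSO so potencies reflect activators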); conditions: HepG2 Attagene TRANS reporter, ERRg transactivation
# Outline: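 Transfect HepG2 with multiple GAL4-UAS reporter transcription units; dose chemicals 24 h; isolate RNA, reverse-transcribe with oligo(dT), PCR-amplify, label with 6-FAM, digest with HpaI; size fragments by capillary electrophoresis. DMSO serves as negative control.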
# Sequence of Signal transducer and activator of transcription 3 (Homo sapiens) (P40763 whole entry, looked up): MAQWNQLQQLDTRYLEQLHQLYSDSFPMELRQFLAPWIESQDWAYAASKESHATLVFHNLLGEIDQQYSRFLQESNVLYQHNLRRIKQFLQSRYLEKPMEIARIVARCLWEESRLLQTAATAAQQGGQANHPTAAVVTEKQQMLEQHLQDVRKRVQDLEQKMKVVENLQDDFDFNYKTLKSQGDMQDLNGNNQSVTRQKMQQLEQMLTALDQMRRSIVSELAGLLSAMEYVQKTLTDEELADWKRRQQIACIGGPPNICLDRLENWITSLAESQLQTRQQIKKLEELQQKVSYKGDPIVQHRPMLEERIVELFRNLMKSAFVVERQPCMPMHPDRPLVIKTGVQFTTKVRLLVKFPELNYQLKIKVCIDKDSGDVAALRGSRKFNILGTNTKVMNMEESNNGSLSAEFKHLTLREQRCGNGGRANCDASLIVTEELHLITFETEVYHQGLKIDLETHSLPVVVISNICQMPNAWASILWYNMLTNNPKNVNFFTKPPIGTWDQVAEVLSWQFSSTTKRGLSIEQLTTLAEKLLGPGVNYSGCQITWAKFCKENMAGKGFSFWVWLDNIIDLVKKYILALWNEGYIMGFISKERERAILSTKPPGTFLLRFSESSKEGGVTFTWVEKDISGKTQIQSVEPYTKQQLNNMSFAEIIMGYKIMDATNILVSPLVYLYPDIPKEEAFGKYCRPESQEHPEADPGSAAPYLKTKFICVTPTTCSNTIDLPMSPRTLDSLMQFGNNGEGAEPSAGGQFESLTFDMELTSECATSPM
# Sequence of Transcription factor Sp1 (Homo sapiens) (P08047 whole entry, looked up): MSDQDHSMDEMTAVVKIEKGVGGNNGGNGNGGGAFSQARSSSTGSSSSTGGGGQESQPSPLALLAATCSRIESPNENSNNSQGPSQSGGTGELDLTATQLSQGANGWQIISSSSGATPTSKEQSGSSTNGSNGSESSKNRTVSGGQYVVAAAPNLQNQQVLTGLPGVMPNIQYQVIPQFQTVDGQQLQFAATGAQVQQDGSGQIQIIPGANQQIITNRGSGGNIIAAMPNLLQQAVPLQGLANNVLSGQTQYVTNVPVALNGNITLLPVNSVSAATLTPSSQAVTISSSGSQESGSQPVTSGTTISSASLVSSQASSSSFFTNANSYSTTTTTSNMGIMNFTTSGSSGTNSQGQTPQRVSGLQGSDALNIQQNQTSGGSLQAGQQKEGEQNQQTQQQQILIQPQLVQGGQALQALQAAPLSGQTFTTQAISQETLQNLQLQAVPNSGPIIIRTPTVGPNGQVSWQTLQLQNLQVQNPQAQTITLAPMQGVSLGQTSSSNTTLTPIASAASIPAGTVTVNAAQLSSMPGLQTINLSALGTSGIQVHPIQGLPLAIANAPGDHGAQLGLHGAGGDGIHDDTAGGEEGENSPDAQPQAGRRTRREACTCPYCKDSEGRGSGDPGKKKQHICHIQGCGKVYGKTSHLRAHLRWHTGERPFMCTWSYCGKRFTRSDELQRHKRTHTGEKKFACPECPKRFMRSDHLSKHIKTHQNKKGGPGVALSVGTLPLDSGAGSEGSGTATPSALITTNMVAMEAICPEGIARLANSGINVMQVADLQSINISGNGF
# Sequence of Paired box protein Pax-6 (Homo sapiens) (P26367 whole entry, looked up): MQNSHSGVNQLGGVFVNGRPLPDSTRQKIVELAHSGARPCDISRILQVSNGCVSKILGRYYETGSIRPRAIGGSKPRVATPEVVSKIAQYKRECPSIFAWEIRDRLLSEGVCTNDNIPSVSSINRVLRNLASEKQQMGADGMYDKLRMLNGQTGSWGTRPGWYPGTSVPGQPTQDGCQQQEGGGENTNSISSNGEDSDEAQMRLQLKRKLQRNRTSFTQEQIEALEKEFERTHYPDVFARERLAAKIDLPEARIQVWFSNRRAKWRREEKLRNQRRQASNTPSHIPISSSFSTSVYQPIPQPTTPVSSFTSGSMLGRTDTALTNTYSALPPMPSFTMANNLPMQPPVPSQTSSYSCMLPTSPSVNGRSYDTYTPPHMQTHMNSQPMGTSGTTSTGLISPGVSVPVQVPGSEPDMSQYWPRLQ
# Sequence of X-box-binding protein 1 (Homo sapiens) (P17861 whole entry, looked up, the tested form may be a part): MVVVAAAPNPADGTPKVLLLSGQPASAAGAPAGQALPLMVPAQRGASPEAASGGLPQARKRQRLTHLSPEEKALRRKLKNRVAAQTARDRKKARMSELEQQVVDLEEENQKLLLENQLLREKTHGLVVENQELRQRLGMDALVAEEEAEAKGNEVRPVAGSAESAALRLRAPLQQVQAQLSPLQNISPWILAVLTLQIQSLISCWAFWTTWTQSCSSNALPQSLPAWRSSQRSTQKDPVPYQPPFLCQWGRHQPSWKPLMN
# Sequence of Nuclear receptor subfamily 1 group I member 3 (Homo sapiens) (Q14994 whole entry, looked up, the tested form may be a part): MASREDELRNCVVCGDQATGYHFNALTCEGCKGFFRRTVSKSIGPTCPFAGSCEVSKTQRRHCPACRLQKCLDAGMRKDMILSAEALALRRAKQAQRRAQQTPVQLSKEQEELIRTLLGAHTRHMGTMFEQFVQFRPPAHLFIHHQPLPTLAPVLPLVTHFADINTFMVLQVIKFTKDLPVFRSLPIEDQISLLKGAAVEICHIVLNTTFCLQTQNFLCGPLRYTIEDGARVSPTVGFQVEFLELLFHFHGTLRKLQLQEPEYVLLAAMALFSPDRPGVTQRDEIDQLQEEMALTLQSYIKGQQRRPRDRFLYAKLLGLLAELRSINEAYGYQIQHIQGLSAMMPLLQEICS
# Sequence of Estrogen-related receptor gamma (Homo sapiens) (P62508 whole entry, looked up, the tested form may be a part): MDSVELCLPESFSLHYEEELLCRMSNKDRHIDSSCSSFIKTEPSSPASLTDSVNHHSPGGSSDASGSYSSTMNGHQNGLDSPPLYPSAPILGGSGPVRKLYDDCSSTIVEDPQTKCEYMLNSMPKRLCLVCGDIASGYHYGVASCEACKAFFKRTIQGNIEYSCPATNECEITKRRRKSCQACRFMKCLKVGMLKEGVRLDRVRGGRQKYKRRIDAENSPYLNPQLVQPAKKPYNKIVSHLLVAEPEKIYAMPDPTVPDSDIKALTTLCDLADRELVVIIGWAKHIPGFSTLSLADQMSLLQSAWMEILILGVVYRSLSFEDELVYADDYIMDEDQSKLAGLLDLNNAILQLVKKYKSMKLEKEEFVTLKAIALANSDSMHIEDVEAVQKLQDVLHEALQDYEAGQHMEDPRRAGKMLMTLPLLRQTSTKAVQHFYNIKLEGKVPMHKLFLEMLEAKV
# Sequence of Steroid hormone receptor ERR1 (Homo sapiens) (P11474 whole entry, looked up, the tested form may be a part): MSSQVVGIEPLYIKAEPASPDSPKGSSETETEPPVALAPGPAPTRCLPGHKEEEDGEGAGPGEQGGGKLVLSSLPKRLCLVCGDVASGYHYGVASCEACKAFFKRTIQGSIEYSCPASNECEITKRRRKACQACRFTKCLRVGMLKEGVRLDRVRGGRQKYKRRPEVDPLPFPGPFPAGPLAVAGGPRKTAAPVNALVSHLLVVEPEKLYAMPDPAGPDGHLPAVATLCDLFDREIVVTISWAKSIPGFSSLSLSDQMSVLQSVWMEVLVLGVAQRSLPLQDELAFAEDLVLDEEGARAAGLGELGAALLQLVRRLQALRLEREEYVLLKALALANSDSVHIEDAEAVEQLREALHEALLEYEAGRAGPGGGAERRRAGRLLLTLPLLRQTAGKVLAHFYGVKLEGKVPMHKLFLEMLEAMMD
compound,measurement,setting,value
COC(C)(C)CC(C)=O,outcome,[1],inactive
same,AC50,[2],34.4 µM (active)
same,outcome,[3],inactive
same,outcome,[4],inactive
same,outcome,[5],inactive
same,outcome,[6],inactive
same,outcome,[7],inactive
same,outcome,[8],inactive
same,outcome,[9],inactive
same,outcome,[10],inactive
same,outcome,[11],inactive
same,outcome,[12],inactive
same,outcome,[13],inactive
same,outcome,[14],inactive
same,outcome,[15],inactive
same,outcome,[16],inactive
same,outcome,[17],inactive
CCc1ncc(C)[nH]1,outcome,[1],inactive
same,outcome,[2],inactive
same,outcome,[3],inactive
same,outcome,[4],inactive
same,outcome,[5],inactive
same,outcome,[6],inactive
same,outcome,[7],inactive
same,outcome,[8],inactive
same,outcome,[9],inactive
same,outcome,[10],inactive
same,outcome,[11],inactive
same,outcome,[12],inactive
same,outcome,[13],inactive
same,outcome,[15],inactive
COC(C)(C)CCCC(C)CC=O (stereo not drawn),outcome,[1],inactive
same,outcome,[2],inactive
same,outcome,[3],inactive
same,outcome,[4],inactive
same,outcome,[5],inactive
same,outcome,[6],inactive
same,outcome,[7],inactive
same,outcome,[8],inactive
same,outcome,[9],inactive
same,outcome,[10],inactive
same,outcome,[11],inactive
same,outcome,[12],inactive
same,outcome,[13],inactive
same,outcome,[18],inactive
same,outcome,[15],inactive
same,outcome,[16],inactive
same,outcome,[19],inactive
CCCCCCCCCCCCN1CCCCCC1=O,outcome,[1],inactive
same,AC50,[2],1.46 µM (active)
same,outcome,[3],inactive
same,outcome,[4],inactive
same,outcome,[5],inactive
same,outcome,[6],inactive
same,outcome,[7],inactive
same,outcome,[8],inactive
same,outcome,[9],inactive
same,outcome,[10],inactive
same,outcome,[11],inactive
same,outcome,[12],inactive
same,outcome,[13],inactive
same,outcome,[14],inactive
same,AC50,[15],14.5 µM (active)
